The values that follow come from PubChem BioAssay (Tox21).

Molecules are shown by their SMILES. Where “and” joins values, the source holds several entries; their conditions need not be identical. Equal entries are not always repeated. Inconclusive results are not listed. Unmarked numbers belong to inactive results. Calls of active or inactive are those of the source. The call rests on the fitted dose curve; in most records, active means well fitted cell-killing curve with a large enough effect in the repeat runs; inconclusive means weak or mixed curves; inactive means flat fitted curve, though single readings scatter. Starred links: 1 amine or outer side, 2 acyl side, 3 side chain; linkers in the order of their positions; H or OH if unused. Positions of bridges follow the written chain, without caps; N, C: chain ends. Non-standard residues stand in square brackets, D forms with d. Residues, ends and D or L forms follow the SMILES beside them. Chains are numbered I, II in the order given. Actinocin(9to1) = Cc1c2oc3c(C)ccc(C(=O)[*:1])c3nc-2c(C(=O)[*:2])c(N)c1=O; NMeV = CN[C@H](C(=O)O)C(C)C; Sar = CNCC(=O)O
On the % scale 0 is the no-effect control and ±100 the full control effect; potency means the concentration at half of the fitted maximal effect.

The nature of this assay: qHTS RealTime-Glo MT Cell Viability Assay in HepG2 cells - 8 hour (AID 1224873). Further: nearly all actives have a fitted effect of over 55% in size. To be noted: RealTime-Glo luminescence; series mostly up to 76.8 µM; viability change, negative = cytotoxic: at the top concentration. The text has this: National Center for Advancing Translational Sciences [NCATS]
NIH Chemical Genomics Center [NCGC]
U.S. Environmental Protection Agency [EPA]
National Institutes of Environmental Health Sciences [NIEHS]
National Toxicology Program [NTP]
U.S. Food and Drug Administration [FDA]
Measure of cell viability is critical in the cell-base assay. Analysis of cell viability is necessary for the characterization of cell responses to cytotoxic drugs and environmental stress. A RealTime-Glo MT Cell Viability Assay to monitor cell viability in real time of continues cell culture during 40 hours of compound treatment was used to screen Tox21 10K library compounds in HepG2 cells. The RealTime-Glo MT Cell Viability Assay is a nonlytic, homogeneous, bioluminescent method to measure cell viability in real time using a simple, plate-based method. The assay involves adding NanoLuc luciferase and a cell-permeant prosubstrate to cells in culture. Viable cells reduce the proprietary prosubstrate to generate a substrate for NanoLuc luciferase. This substrate diffuses from cells into the surrounding culture medium, where it is rapidly used by the NanoLuc Enzyme to produce a luminescent signal. The signal correlates with the number of viable cells, making the assay well suited for cytotoxicity studies.
Tox21 Assay Protocol Summary:
The mixture of HepG2 cell suspension and reagents were dispensed at 600cells/6 ul/well in 1536-well tissue culture treated black solid bottom plates using a Multidrop dispenser. After the assay plates were incubated at a 37 C/5% CO2 incubator for 5 hours, 23 nL of compounds dissolved in DMSO, positive and negative controls was transferred to the assay plate by a pintool work station. The plates were incubated at 37 C for 40 hours. The luminescence intensity were measured at 0h, 8h, 16h, 24h, 32h and 40h time points using ViewLux plate reader during compound treatment.
A general note: Quantitative high-throughput screening tests each substance at several concentrations.
In the case of `CC(=O)OCCOCCOCCOC(C)=O`, the Potency result was “inactive”.

For `CC(C(O)c1ccc(O)cc1)N1CCC(Cc2ccccc2)CC1` (stereo not given), the “viability change, negative = cytotoxic” value was -3.3% [at 35.3 µM].

Consider `NC12CC3CC(CC(C3)C1)C2`, for which the “viability change, negative = cytotoxic” value was 2.8% [at 35.3 µM].

As for `O=C1NCC2(CCN(CCc3ccccc3)CC2)O1`, the “viability change, negative = cytotoxic” value is 1.47% [at 35.3 µM].

With `Nc1nc(=S)c2[nH]cnc2[nH]1`, the Potency result was “inactive”.

Take `CC(C)CCOCc1ccccc1`: the “viability change, negative = cytotoxic” value is 0.438%.

Take `CC(COc1ccccc1)N(CCCl)Cc1ccccc1` (stereo not given): the Potency entry is “inactive”.

For `Oc1c(Cl)cc(Cl)cc1Sc1cc(Cl)cc(Cl)c1O`, the Potency entry is “inactive”.

Turning to `CC(=O)N[C@@H](CS)C(=O)O`, the Potency entry was “inactive”.

As for `COc1ccc(COC(C)=O)cc1`, the Potency result is “inactive”.

With `Cc1cc(C(C)(C)C)c(O)c(C(C)(C)C)c1`, the Potency result is “inactive”.

On to `CC(=O)C1=C(C)[C@@H]2C[C@@]3(C1)[C@H](C)CC[C@H]3C2(C)C`, for which the Potency result was “inactive”.

Take `CC(C)(C)NCC(O)c1cc(O)cc(O)c1` (stereo not given): the “viability change, negative = cytotoxic” value was -1.32% [at 35.3 µM].

Regarding `O=C1Nc2ccccc2C1(c1ccc(O)cc1)c1ccc(O)cc1`, the Potency result is “inactive”.

Turning to `CCN(CC)C(=S)SSC(=S)N(CC)CC`, the Potency is 44.7 µM (active).

As to `CCN(CC)C(=O)Nc1ccc(OCC(O)CNC(C)(C)C)c(C(C)=O)c1` (stereo not given), the “viability change, negative = cytotoxic” value is -8.05% [at 35.3 µM].

Take `OCCOCCN1CCN(C(c2ccccc2)c2ccc(Cl)cc2)CC1` (stereo not given): the “viability change, negative = cytotoxic” value is 23.5% [at 35.3 µM].

Regarding `Cc1ccnc2c1NC(=O)c1cccnc1N2C1CC1`, the Potency entry was “inactive”.

As to `Cc1scc2c1N(C(=O)CN1CCN(C)CC1)c1ccccc1NC2=O`, the “viability change, negative = cytotoxic” value was 2.89% [at 35.3 µM].

In the case of `Cc1c2oc3c(C)ccc(C(=O)N[C@@H]4C(=O)N[C@H](C(C)C)C(=O)N5CCC[C@H]5C(=O)N(C)CC(=O)N(C)[C@@H](C(C)C)C(=O)O[C@@H]4C)c3nc-2c(C(=O)N[C@@H]2C(=O)N[C@H](C(C)C)C(=O)N3CCC[C@H]3C(=O)N(C)CC(=O)N(C)[C@@H](C(C)C)C(=O)O[C@@H]2C)c(N)c1=O` (I: T[dV]P[Sar][NMeV] / II: T[dV]P[Sar][NMeV]; ester I:1-I:C, II:1-II:C; linker I:N-II:N via Actinocin(9to1)), the Potency was 9.5 µM (active) and 10.7 µM (active).

Regarding `CC(=O)Nc1ccc(C(=O)CCl)cc1`, the “viability change, negative = cytotoxic” value is 1.25%.

Regarding `CC(C)(C)NC(=O)[C@@H]1CN(Cc2cccnc2)CCN1C[C@@H](O)C[C@@H](Cc1ccccc1)C(=O)N[C@H]1c2ccccc2C[C@H]1O`, the Potency result was “inactive”.

As to `CC[C@@H](N)CO`, the “viability change, negative = cytotoxic” value was 3.76%.

Turning to `CCCNC(C)C(=O)Nc1ccccc1C` (stereo not given), the “viability change, negative = cytotoxic” value was 5.45% [at 35.3 µM].

Consider `C=C(C)C(=O)O`, for which the Potency entry was “inactive”.

As to `N[C@@H]1CONC1=O`, the “viability change, negative = cytotoxic” value is 4.54% [at 35.3 µM].

For `CC(C)C(=O)c1c(C(C)C)nn2ccccc12`, the “viability change, negative = cytotoxic” value is -0.506% [at 35.3 µM].

Regarding `NCCCCCC(=O)O`, the “viability change, negative = cytotoxic” value is -7.75% [at 35.3 µM].

As to `CCCCOCCOC(=O)c1ccccc1C(=O)OCCOCCCC`, the Potency result was “inactive”.

Regarding `CC(=O)CC(=O)Nc1ccc2[nH]c(=O)[nH]c2c1`, the “viability change, negative = cytotoxic” value is 7.11%.

With `c1ccc2n[nH]nc2c1`, the Potency result is “inactive”.

On to `CC(=O)O[C@]1(C(C)=O)CC[C@H]2[C@@H]3C[C@H](C)C4=CC(=O)CC[C@]4(C)[C@H]3CC[C@@]21C`, for which the “viability change, negative = cytotoxic” value was -15.1% [at 35.3 µM].

As to `CCCC(=O)c1ccccc1`, the “viability change, negative = cytotoxic” value was 3.68%.

Consider `O`, for which the Potency entry was “inactive”.

Turning to `Nc1ccc2cc3ccccc3cc2c1`, the Potency result is “inactive”.

On to `CCCCCCCCCCCCCCCCCl`, for which the viability change, negative = cytotoxic was 0.131% [at 15.8 µM].

In the case of `CCn1c2ccccc2c2cc(N)ccc21`, the Potency entry is “inactive”.

As to `O=C(O[C@@H]1Cc2c(O)cc(O)cc2O[C@@H]1c1cc(O)c(O)c(O)c1)c1cc(O)c(O)c(O)c1`, the “viability change, negative = cytotoxic” value is -23.7%.

For `CN(C)c1ccc(C(=C2C=CC(=[N+](C)C)C=C2)c2ccccc2)cc1`, the Potency is 17.4 µM (active) and 21.3 µM (active) and 19 µM (active).

As for `Nc1nc2ccccc2[nH]1`, the Potency entry is “inactive”.
